# Screening data deposited in PubChem by National Center for Advancing Translational Sciences (NCATS).
# ATXN viability – Viability Counterscreen for Primary qHTS for Inhibitors of ATXN expression | S2 cells (HEK-293 line with an ATXN2-luciferase reporter) viability, CellTiter-Fluor protease fluorescence, 24 h | Potency, µM (titrated, usually from 56.7 µM), most hits filed as cytotoxic | 400,000 compounds, 0.49% hits; also: nearly all actives have a fitted effect of over 40% in size
# TGFb inhibitor – qHTS for Inhibitors of TGF-b | 410,000 compounds, 1.2% hits | HepG2 CAGA-GFP TGF-b/SMAD3 reporter, GFP fluorescence, 18 h; TGF-beta stimulated, 500 pg/mL final | Potency, µM (doses to about 46.1 µM), most hits filed as inhibitors; also: nearly all actives have a fitted effect of over 65% in size
#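 Cell-based qHTS in HEPG2 carrying a CAGA-GFP Smad reporter; compounds added before 500 pg/mL final TGF-beta, 18 h incubation at 37 degrees C, GFP fluorescence quantified per cell by imaging cytometry.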
# HT1080NT lethal – qHTS for induction of synthetic lethality in tumor cells producing 2HG: qHTS for the HT-1080-NT fibrosarcoma cell line; Potency, µM (series often up to 46.1 µM), hits mostly cytotoxic; HT-1080-NT fibrosarcoma viability, CellTiter-Glo ATP luminescence, 48 h; 360,000 compounds, 1.6% hits;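 also: NT is the 2HG producing partner of a matched IDH1 knockdown line; nearly all actives have a fitted effect of over 55% in size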
#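 HT-1080-NT; 750 cells/well; 5% FBS RPMI; 48 h compound, 37 degrees C; CellTiter-Glo luminescence; curve fitting and curve-class assignment.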
# HepG2 tox – qHTS for Inhibitors of TGF-b: Cytotox Counterscreen; HepG2 CAGA-GFP viability, ATP luminescence, 18 h; Potency, µM (titrated, usually from 46.1 µM), most hits filed as cytotoxic; 410,000 compounds, 0.76% hits
#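 HepG2 CAGA-GFP cells (1000/well, DMEM with 1% FBS) received compound, then TGF-beta at 500 pg/mL final, and were incubated 18 hours at 37 degrees C. Viability was read by CellTiter-Glo luminescence. Media-only wells were set as complete cell-killing and DMSO as no toxicity.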
# ATXN2 expr inh – Primary qHTS for Inhibitors of ATXN expression | HEK-293 ATXN2-luciferase reporter, luminescence, 24 h | Potency, µM (titrated, usually from 57 µM), actives largely listed as inhibitors | 360,000 compounds, 0.72% hits | AID 1745845, 2022; also: nearly all actives have a fitted effect of over 55% in size
#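 ATXN2-luciferase reporter cells (luciferase flanked by upstream and downstream ATXN2 gene portions) were treated 24 h at 37 °C with compounds at up to 57 uM. SteadyGlo luminescence gave expression; GF-AFC fluorescence gave viability.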
# HT1080 IDH1KD tx – qHTS for induction of synthetic lethality in tumor cells producing 2HG: qHTS for the HT-1080-IDH1KD cell line. HT-1080 IDH1 knockdown viability, ATP luminescence, 48 h. Potency, µM (titrated, usually from 46.1 µM), actives largely listed as cytotoxic. 360,000 compounds, 2% hits
#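 Using the IDH1-knockdown HT-1080 line run in the same batch and compound series as the NT line, viability after 48 h at 37 °C was determined by CellTiter-Glo luminescence and expressed as % activity.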
# A number is an active result; – = inactive; ? = inconclusive; · = no result given; ! = not active in a repeat; [ ] = remark or other dose. Sampled rows, rich in hits. Any-hit rate of the full collection: about 3.9%. Calls follow the shape of the dose curve; as a rule, active = well fitted curve in the direction sought with a large enough effect; inconclusive = small, poorly fitted or top-dose-only effect, or another doubt; inactive = no such curve, though single readings can be large; an effect the other way counts as inactive or inconclusive.
SMILES,ATXN viability,TGFb inhibitor,HT1080NT lethal,HepG2 tox,ATXN2 expr inh,HT1080 IDH1KD tx
Cc1ccccc1Cn1c(=N)n(CC(O)c2ccco2)c2ccccc21 (configuration not stated),?,–,?,–,?,?
O=C(Nc1ccc(-c2nc3ccccc3[nH]2)cc1)C1CCCO1 (configuration not stated),–,–,10µM,7.08µM,–,11.2µM
N#Cc1ccc(/C=C/C(=O)c2ccccc2)cc1,?,?,?,–,·,?
Cc1cccnc1C(NC(=O)C1CCN(Cc2ccc(Cl)cc2)CC1)c1ccccc1 (configuration not stated),–,–,?,–,–,?
Cc1cc(C)c(/C=C/c2onc(C)c2S(=O)(=O)N2CCC(C(=O)N3CCN(c4ccccc4)CC3)CC2)c(C)c1,·,–,·,–,·,·
Cc1ccc(N2C(=O)c3cccc4c(N5CCN(C)CC5)ccc(c34)C2=O)c2cccnc12,·,–,?,–,–,11.2µM
C/C(=N\NC(=O)c1ccccc1)c1ccccc1F,–,–,–,–,–,–
CN(C)CCN(Cc1ccsc1)c1ccccn1,–,·,·,·,–,·
COc1ccc(NC(=O)c2c(NCc3cccs3)sc3c2CCCCC3)cc1,–,?,·,–,?,·
CN(C(=O)c1cccc(Nc2ccc(-c3ccc4c(c3)OCCO4)nn2)c1)C1CCCCC1,?,–,?,–,?,15µM
CC1CCn2c(nc3cc(C(=O)NCc4ccc(OC(C)C)cc4)ccc32)C1 (configuration not stated),·,?,·,–,·,·
COc1ccc(Cn2c(=O)c3cccnc3n(CC(=O)Nc3c(C)cc(C)cc3C)c2=O)cc1,–,–,·,–,–,·
CC[C@@H](C)[C@H](NC(=O)OC(C)(C)C)c1nnc(S(=O)(=O)Cc2cc(C)ccc2C)o1,·,?,16µM,–,?,10µM
Cc1ccccc1N(CC(=O)Nc1ccccc1C(=O)NCc1ccco1)S(=O)(=O)c1ccccc1,–,–,?,–,–,20.6µM
O=C(NCc1ccncc1)c1cc(-c2ccc(Cl)cc2)oc1C(F)(F)F,?,?,–,–,·,–
Cc1nc(NC(=O)c2ccc(Cl)cc2)sc1Cc1ccc2c(c1)OCO2,–,?,10µM,–,–,6.5µM
OCCN1CCN(c2ncnc3c2c(-c2ccccc2)cn3-c2ccc(F)cc2)CC1,–,–,?,–,–,18µM
C=CC(=O)Nc1ccc(CN2C(=O)N(c3c(Cl)c(OC)cc(OC)c3Cl)Cc3cnc(NCCCCN(CC)CC)nc32)cc1,11µM,?,23µM,–,?,15µM
O=[N+]([O-])c1ccc(-n2nnnc2-c2ccccc2)cc1,–,–,–,–,·,–
C=CC[n+]1c(-c2ccc(OC)c(OC)c2)csc1NNC(=O)Nc1ccccc1,?,?,?,–,?,15.8µM
Cc1ccc(-c2csc(C(O)(c3ccccc3)C(F)(F)F)n2)cc1C (configuration not stated),?,?,26µM,–,–,?
S=C(Nc1ccc(Cl)cc1)NC1CC2CCC(C1)N2Cc1ccccc1 (configuration not stated),–,?,?,–,–[11.3 µM],18.4µM
CC[C@]12c3[nH]c4ccc(OC)cc4c3CCN1C(=O)C(CC(=O)NCC13CC4CC(CC(C4)C1)C3)C[C@@H]2C(=O)N1CCN(C(=O)C2CC2)CC1 (some centres not stated),?,?,–,–,?,–
Cc1ccc(-c2nnn(CC(=O)N(c3cccc(F)c3)C(C(=O)NC3CCCC3)c3ccco3)n2)o1 (configuration not stated),?,–,?,–,–,2.82µM
O=C(NC(Nc1ncc(S(=O)(=O)c2ccc([N+](=O)[O-])cc2)s1)(C(F)(F)F)C(F)(F)F)c1ccc(Cl)cc1,?,?,3.3µM,–,14µM,?
SMILES,ATXN viability,TGFb inhibitor,HT1080NT lethal,HepG2 tox,ATXN2 expr inh,HT1080 IDH1KD tx
CC(NC(=O)c1ccc(Br)cc1)c1ccccc1 (configuration not stated),–,–,–,–,–,–
O=C(C[n+]1ccccc1Cl)c1cccc([N+](=O)[O-])c1,·,–,·,–,·,·
O=c1c(Cl)c(Cl)cnn1Cc1nnc(-c2ccccc2Br)o1,·,16µM,12µM,–,?,9.2µM
COc1cc2nc(CCc3nc4cc(OC)c(OC)cc4[nH]3)[nH]c2cc1OC,·,–,·,–,·,·
Cc1cc(=O)c2cc(C(=O)Nc3ccc(F)cc3)ccc2[nH]1,–,–,·,–,–,·
O=C(Nc1ccc(Cl)cc1)Nc1ccc(Cl)c(C(F)(F)F)c1,16µM!,·,·,·,?,·
COc1ccc(-c2nn(-c3ccccc3)cc2/C=N/Nc2ccc3ccccc3n2)cc1OC,·,?,–,4.5µM,–,–
Cc1ccc(N2C(=O)c3cccc4c([N+](=O)[O-])ccc(c34)C2=O)c2cccnc12,–,–,?,–,·,?
CC(C)N1CCc2c(sc(NC(=O)c3ccc(S(=O)(=O)N4CCOCC4)cc3)c2C(N)=O)C1,?,–,–,–,–,–
S=C(Nc1ccc2nsnc2c1)NC1CCCCC1,–,–,–,–,–,–
CCC1Oc2ccccc2N(CC(=O)NCc2ccccc2)C1=O (configuration not stated),·,–,·,–,·,·
Cc1ccc2c(Br)cc(Br)c(O)c2n1,?,·,·,·,6.31µM,·
CCCCN(C)CCCNC(=O)Cn1nc(CC)n2c(cc3sc(C)cc32)c1=O,·,–,·,–,·,·
Cc1cc(NC(=O)CCCS(=O)(=O)c2nc(-c3cccs3)cc(C(F)(F)F)n2)no1,28µM,14µM,5.8µM,–,?,5.8µM
Cc1ccc(NNC(=O)c2sccc2Cl)c(C)c1,·,·,–,·,·,–
CCOc1ccc(C(O)(CCC(C)C)C(CN2CCOCC2)c2ccccc2)cc1 (configuration not stated),–,?,?,–,–,18.4µM
CCNC(=S)Nc1cccc(S(=O)(=O)NC2=NCCC2)c1,–,–,–,–,·,–
CCC1CN(Cc2cn[nH]c2-c2ccc(F)cc2)Cc2cc(OC)ccc2O1 (configuration not stated),–,·,·,·,·,·
CC(C)n1cnc2c(Nc3ccc(F)c(Cl)c3)nc(NCCO)nc21,?,?,–,–,–,?
C/C(N)=C(/C#N)C(=O)CSc1nc2ccccc2c(=O)n1Cc1ccc(F)cc1,?,11µM,–,–,·,–
COc1ccccc1Nc1sc(C(=O)c2ccc3c(c2)OCO3)c(N)c1S(=O)(=O)c1ccccc1,–,–,·,–,–,·
O=C(CCCn1c(=O)[nH]c2ccc(Br)cc2c1=O)N1CCN(c2cccc(Cl)c2)CC1,–,5µM,·,–,–,·
O=C(COC(=O)c1ccccc1C(=O)c1ccc(Cl)c([N+](=O)[O-])c1)NC1CC1,28µM,?,6.5µM,16µM,?,4.6µM
CC(C)c1ccc(NC(=S)NCc2cccs2)cc1,–,–,11µM,–,–,?
